Experimental data as given in the supplement of paper PMC8728848.
The full list was thinned out, with the strongest signals kept by preference.

Columns and labels:
Experiment in all cases: glycan array binding signal (z-score within array); higher = stronger binding
Conditions in all cases: glycan notation: IUPAC condensed, linker removed
[1] = target: Fuc(a1-2)Gal(b1-3)GlcNAc(b1-2)Man(a1-3)[Fuc(a1-2)Gal(b1-3)GlcNAc(b1-2)Man(a1-6)]Man(b1-4)GlcNAc(b1-4)GlcNAc
Method in brief: (§1)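 From the Consortium for Functional Glycomics database, 3228 arrays were curated, keeping only those whose protein sequence was available. Binding is given as a within-array Z-score averaged across arrays sharing a protein sequence and across linkers. Negative Z-scores can be read as non-binding.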

[2] = target: Fuc(a1-2)Gal(b1-3)GlcNAc(b1-3)[Neu5Ac(a2-6)Gal(b1-4)GlcNAc(b1-6)]Gal(b1-4)Glc
Method in brief: as §1

[3] = target: Fuc(a1-2)Gal(b1-4)Fuc(a1-3)]GlcNAc(b1-2)Man(a1-3)[Fuc(a1-2)Gal(b1-4)[Fuc(a1-3)]GlcNAc(b1-2)Man(a1-6)]Man(b1-4)GlcNAc(b1-4)GlcNAc
Method in brief: as §1

[4] = target: Fuc(a1-2)Gal(b1-4)GlcNAc(b1-3)[Fuc(a1-2)Gal(b1-4)GlcNAc(b1-6)]GalNAc
Method in brief: as §1

[5] = target: Fuc(a1-2)[Gal(a1-3)]Gal(b1-4)[Fuc(a1-3)]GlcNAc
Method in brief: as §1

[6] = target: Fuc(a1-2)[GalNAc(a1-3)]Gal(b1-4)GlcNAc(b1-3)Gal(b1-4)GlcNAc
Method in brief: as §1

[7] = target: Fuc(a1-2)[GalNAc(a1-3)]Gal(b1-4)GlcNAc(b1-3)[Fuc(a1-2)[GalNAc(a1-3)]Gal(b1-4)GlcNAc(b1-6)]GalNAc
Method in brief: as §1

[8] = target: Fuc(a1-2)[GalNAc(a1-3)]Gal(b1-4)[Fuc(a1-3)]GlcNAc(b1-3)GalNAc
Method in brief: as §1

[9] = target: Fuc(a1-2)[GalNAc(a1-4)]Gal(b1-4)GlcNAc
Method in brief: as §1

[10] = target: Fuc(a1-3)[Gal(b1-4)]GlcNAc(b1-2)Man(a1-3)[Fuc(a1-3)[Gal(b1-4)]GlcNAc(b1-2)Man(a1-6)]Man(b1-4)GlcNAc(b1-4)[Fuc(a1-6)]GlcNAc
Method in brief: as §1

[11] = target: Fuc(a1-3)[Gal(b1-4)]GlcNAc(b1-3)Gal(b1-4)[Fuc(a1-3)]GlcNAc
Method in brief: as §1

[12] = target: Gal(a1-3)Gal(b1-3)GlcNAc(b1-3)GalNAc
Method in brief: as §1

[13] = target: Gal(b1-3)GlcNAc(a1-3)Gal(b1-4)GlcNAc
Method in brief: as §1

[14] = target: Gal(b1-3)GlcNAc(b1-6)[Gal(b1-3)]GalNAc
Method in brief: as §1

[15] = target: Gal(b1-3)[Fuc(a1-4)]GlcNAc(b1-2)Man(a1-3)[Gal(b1-3)[Fuc(a1-4)]GlcNAc(b1-2)Man(a1-6)]Man(b1-4)GlcNAc(b1-4)[Fuc(a1-6)]GlcNAc
Method in brief: as §1

[16] = target: Gal(b1-4)GlcNAc(b1-2)Man(a1-3)[GlcNAc(b1-4)][Gal(b1-4)GlcNAc(b1-2)Man(a1-6)]Man(b1-4)GlcNAc(b1-4)GlcNAc
Method in brief: as §1

[17] = target: Gal(b1-4)GlcNAc(b1-3)Gal(b1-4)GlcNAc(b1-2)Man(a1-3)[Gal(b1-4)GlcNAc(b1-3)Gal(b1-4)GlcNAc(b1-2)Man(a1-6)]Man(b1-4)GlcNAc(b1-4)GlcNAc
Method in brief: as §1

[18] = target: Gal(b1-4)GlcNAc(b1-3)Gal(b1-4)GlcNAc(b1-3)GalNAc
Method in brief: as §1

[19] = target: Gal(b1-4)GlcNAc(b1-3)Gal(b1-4)GlcNAc(b1-3)[Gal(b1-4)GlcNAc(b1-3)Gal(b1-4)GlcNAc(b1-6)]GalNAc
Method in brief: as §1

[20] = target: Gal3S(b1-3)[Fuc(a1-4)]GlcNAc
Method in brief: as §1

Gal3S(b1-4)Glc = target: Gal3S(b1-4)Glc
Method in brief: as §1

Gal3S4S(b1-4)GlcNAc = target: Gal3S4S(b1-4)GlcNAc
Method in brief: as §1

Gal6S(b1-4)GlcNAc6S = target: Gal6S(b1-4)GlcNAc6S
Method in brief: as §1

GalNAc(a1-3)GalNAc = target: GalNAc(a1-3)GalNAc
Method in brief: as §1

[21] = target: GalNAc(a1-3)GalNAc(b1-3)Gal(a1-4)Gal(b1-4)Glc
Method in brief: as §1

GalNAc(b1-3)Gal = target: GalNAc(b1-3)Gal
Method in brief: as §1

GalNAc3S(b1-4)GlcNAc = target: GalNAc3S(b1-4)GlcNAc
Method in brief: as §1

[22] = target: GlcNAc(b1-3)Gal(b1-4)GlcNAc(b1-2)Man(a1-3)[GlcNAc(b1-3)Gal(b1-4)GlcNAc(b1-2)Man(a1-6)]Man(b1-4)GlcNAc(b1-4)GlcNAc
Method in brief: as §1

[23] = target: GlcNAc(b1-3)Gal(b1-4)GlcNAc(b1-3)Gal(b1-4)GlcNAc(b1-3)Gal(b1-4)GlcNAc(b1-2)Man(a1-3)[GlcNAc(b1-3)Gal(b1-4)GlcNAc(b1-3)Gal(b1-4)GlcNAc(b1-3)Gal(b1-4)GlcNAc(b1-2)Man(a1-6)]Man(b1-4)GlcNAc(b1-4)[Fuc(a1-6)]GlcNAc
Method in brief: as §1

[24] = target: GlcNAc(b1-3)Gal(b1-4)GlcNAc(b1-6)[GlcNAc(b1-3)Gal(b1-3)]GalNAc
Method in brief: as §1

[25] = target: GlcNAc(b1-3)[GlcNAc(b1-4)][GlcNAc(b1-6)]GlcNAc
Method in brief: as §1

[26] = target: GlcNAc(b1-4)GlcNAc(b1-4)GlcNAc(b1-4)GlcNAc(b1-4)GlcNAc
Method in brief: as §1

[27] = target: GlcNAc(b1-4)GlcNAc(b1-4)GlcNAc(b1-4)GlcNAc(b1-4)GlcNAc(b1-4)GlcNAc
Method in brief: as §1

[28] = target: Man(a1-3)[Man(a1-6)]Man(a1-6)[Man(a1-2)Man(a1-3)]Man(b1-4)GlcNAc(b1-4)GlcNAc
Method in brief: as §1

[29] = target: Man(a1-3)[Man(a1-6)]Man(b1-4)GlcNAc(b1-4)[Fuc(a1-6)]GlcNAc
Method in brief: as §1

MurNAc(b1-4)GlcNAc = target: MurNAc(b1-4)GlcNAc
Method in brief: as §1

[30] = target: Neu5Ac(a2-3)Gal(b1-3)GalNAc(b1-4)[Neu5Ac(a2-8)Neu5Ac(a2-3)]Gal(b1-4)Glc
Method in brief: as §1

[31] = target: Neu5Ac(a2-3)Gal(b1-3)GlcNAc(b1-3)Gal(b1-3)GlcNAc
Method in brief: as §1

[32] = target: Neu5Ac(a2-3)Gal(b1-4)GlcNAc(b1-3)Gal(b1-3)GlcNAc
Method in brief: as §1

[33] = target: Neu5Ac(a2-3)Gal(b1-4)GlcNAc(b1-3)Gal(b1-4)GlcNAc(b1-2)Man(a1-3)[Neu5Ac(a2-3)Gal(b1-4)GlcNAc(b1-3)Gal(b1-4)GlcNAc(b1-2)Man(a1-6)]Man(b1-4)GlcNAc(b1-4)GlcNAc
Method in brief: as §1

[34] = target: Neu5Ac(a2-3)Gal(b1-4)GlcNAc(b1-3)Gal(b1-4)GlcNAc(b1-3)Gal(b1-4)GlcNAc(b1-2)Man(a1-3)[Neu5Ac(a2-3)Gal(b1-4)GlcNAc(b1-3)Gal(b1-4)GlcNAc(b1-3)Gal(b1-4)GlcNAc(b1-2)Man(a1-6)]GalNAc
Method in brief: as §1

[35] = target: Neu5Ac(a2-3)[GalNAc(b1-4)]Gal(b1-4)GlcNAc
Method in brief: as §1

[36] = target: Neu5Ac(a2-3)[Neu5Ac(a2-6)]GalNAc
Method in brief: as §1

[37] = target: Neu5Ac(a2-6)Gal(b1-4)GlcNAc
Method in brief: as §1

[38] = target: Neu5Ac(a2-6)Gal(b1-4)GlcNAc(b1-3)Gal(b1-4)GlcNAc(b1-3)[Neu5Ac(a2-6)Gal(b1-4)GlcNAc(b1-3)Gal(b1-4)GlcNAc(b1-6)]GalNAc
Method in brief: as §1

Neu5Ac(a2-6)GalNAc = target: Neu5Ac(a2-6)GalNAc
Method in brief: as §1

[39] = target: Neu5Ac(a2-8)Neu5Ac(a2-3)Gal(b1-3)GalNAc(b1-4)[Neu5Ac(a2-3)]Gal(b1-4)Glc
Method in brief: as §1

[40] = target: Neu5Ac(a2-8)Neu5Ac(a2-8)Neu5Ac(a2-3)[Gal(b1-3)GalNAc(b1-4)]Gal(b1-4)Glc
Method in brief: as §1

[41] = target: Neu5Ac(a2-8)Neu5Ac(a2-8)Neu5Ac(a2-3)[GalNAc(b1-4)]Gal(b1-4)Glc
Method in brief: as §1

Neu5Ac(b2-6)GalNAc = target: Neu5Ac(b2-6)GalNAc
Method in brief: as §1

[42] = target: Neu5Ac9Ac(a2-3)Gal(b1-3)GlcNAc
Method in brief: as §1

[43] = target: Neu5Gc(a2-3)Gal(b1-4)GlcNAc(b1-3)Gal(b1-4)GlcNAc(b1-2)Man(a1-3)[Neu5Gc(a2-3)Gal(b1-4)GlcNAc(b1-3)Gal(b1-4)GlcNAc(b1-2)Man(a1-6)]Man(b1-4)GlcNAc(b1-4)GlcNAc
Method in brief: as §1

[44] = target: Neu5Gc(a2-3)Gal(b1-4)[Fuc(a1-3)]GlcNAc
Method in brief: as §1

[45] = target: Neu5Gc(a2-8)Neu5Gc(a2-3)Gal(b1-4)GlcNAc(b1-3)Gal(b1-4)GlcNAc
Method in brief: as §1

B1: LFA (Limax flavus) (protein)
chain: MSVLFLAASFLLLASFELVAAQGCPRQDPGDWIVIQRRLNADVNFYRGWADYKHGFGDLRCNFWLGNEKIHQLTSHGRYKLRVEFTFNNKSYFAEYSTFKILGEADKYKLQVGGYSGNAGDALTFHNGMAFSTNDRDNDADSIDCAKVYHGAWWYKTCHESNLNGKWGSKKYGEGLNWKAKTTFTATATSSLLKIKALK
With B1 the “glycan array binding signal (z-score)” value [1] was 0.702, the “glycan array binding signal (z-score)” value [2] was -0.319 and the “glycan array binding signal (z-score)” value [3] was 1.54. The “glycan array binding signal (z-score)” value [4] was -0.186, the “glycan array binding signal (z-score)” value [5] was -0.137 and the “glycan array binding signal (z-score)” value [6] was -0.192. For the same binder, the “glycan array binding signal (z-score)” value [7] was -0.241, the “glycan array binding signal (z-score)” value [8] was -0.214 and the “glycan array binding signal (z-score)” value [9] was 3.52. For the same binder, the “glycan array binding signal (z-score)” value [10] was -0.15, the “glycan array binding signal (z-score)” value [11] was -0.217 and the “glycan array binding signal (z-score)” value [12] was 0.016. For the same binder, the “glycan array binding signal (z-score)” value [13] was -0.103, the “glycan array binding signal (z-score)” value [14] was -0.21 and the “glycan array binding signal (z-score)” value [15] was 0.669. For the same binder, the “glycan array binding signal (z-score)” value [16] was 0.181, the “glycan array binding signal (z-score)” value [17] was 2.97 and the “glycan array binding signal (z-score)” value [18] was 2.68. The “glycan array binding signal (z-score)” value [19] was 2.39, the “glycan array binding signal (z-score)” value [20] was -0.306 and the “glycan array binding signal (z-score)” value (Gal3S(b1-4)Glc) was -0.271. For the same binder, the “glycan array binding signal (z-score)” value (Gal3S4S(b1-4)GlcNAc) was -0.218, the “glycan array binding signal (z-score)” value (Gal6S(b1-4)GlcNAc6S) was -0.066 and the “glycan array binding signal (z-score)” value (GalNAc(a1-3)GalNAc) was 3.66. For the same binder, the “glycan array binding signal (z-score)” value [21] was 13.1, the “glycan array binding signal (z-score)” value (GalNAc(b1-3)Gal) was -0.195 and the “glycan array binding signal (z-score)” value (GalNAc3S(b1-4)GlcNAc) was -0.277. The “glycan array binding signal (z-score)” value [22] was -0.217, the “glycan array binding signal (z-score)” value [23] was 0.314 and the “glycan array binding signal (z-score)” value [24] was -0.285. For the same binder, the “glycan array binding signal (z-score)” value [25] was -0.405, the “glycan array binding signal (z-score)” value [26] was 2.87 and the “glycan array binding signal (z-score)” value [27] was 5.81. For the same binder, the “glycan array binding signal (z-score)” value [28] was 3.26, the “glycan array binding signal (z-score)” value [29] was 0.24 and the “glycan array binding signal (z-score)” value (MurNAc(b1-4)GlcNAc) was -0.363. For the same binder, the “glycan array binding signal (z-score)” value [30] was -0.184, the “glycan array binding signal (z-score)” value [31] was -0.139 and the “glycan array binding signal (z-score)” value [32] was -0.206. For the same binder, the “glycan array binding signal (z-score)” value [33] was 2.77, the “glycan array binding signal (z-score)” value [34] was 4.29 and the “glycan array binding signal (z-score)” value [35] was 0.019. The “glycan array binding signal (z-score)” value [36] was 1.01, the “glycan array binding signal (z-score)” value [37] was -0.176 and the “glycan array binding signal (z-score)” value [38] was 2.5. For the same binder, the “glycan array binding signal (z-score)” value (Neu5Ac(a2-6)GalNAc) was -0.345, the “glycan array binding signal (z-score)” value [39] was -0.229 and the “glycan array binding signal (z-score)” value [40] was -0.353. For the same binder, the “glycan array binding signal (z-score)” value [41] was 0.236, the “glycan array binding signal (z-score)” value (Neu5Ac(b2-6)GalNAc) was -0.284 and the “glycan array binding signal (z-score)” value [42] was -0.339. For the same binder, the “glycan array binding signal (z-score)” value [43] was -0.166, the “glycan array binding signal (z-score)” value [44] was -0.306 and the “glycan array binding signal (z-score)” value [45] was -0.237.
